Records with an inconclusive call do not appear. Activity calls are given as the source filed them. The calls were made as follows, unless noted: active = hit-call score of the fitted dose curve at least 0.9, where 1 is the maximum; inactive = score below 0.9.
assay: CCTE_Shafer_MEA_dev_per_burst_interspike_interval: CCTE's Neural Network Formation Assay for Burst Interspike Interval, Shafer Lab (AID 2284044);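 also: mean spike spacing inside bursts as AUC over recordings on days 5 7 9 12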;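 as to AC50: potency for a decrease of within-burst interspike interval below DMSO level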
Method in brief: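 Rat cortical primary cultures, 16 electrodes/well; compound from plating, renewed with full media change DIV 5 and 9. Spikes via adaptive detector; per-burst ISI well-mean over active bursting electrodes; AUC of DIV 5/7/9/12 recordings; loss-direction fit vs DMSO.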

SMILES	outcome	AC50
CCC1(c2ccccc2)C(=O)NC(=O)NC1=O	inactive	–
c1ccc2c(c1)cc1ccc3cccc4ccc2c1c34	inactive	–
CCC[CH2][Sn]([CH2]CCC)([CH2]CCC)[O][Sn]([CH2]CCC)([CH2]CCC)[CH2]CCC	–	76.8 nM (active)

assay: CCTE_Shafer_MEA_dev_burst_duration_mean: CCTE's Neural Network Formation Assay for Mean Burst Duration, Shafer Lab (AID 2284045);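 as to AC50: curve fitted for loss meaning shorter burst duration than DMSO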
Method in brief: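 Mean single-electrode burst duration (first to last spike), averaged over bursting electrodes per well, then integrated as area-under-curve across recordings at days 5, 7, 9 and 12. Rat cortical cultures on MEAs, compound present from plating, refreshed at feeds.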

SMILES	outcome	AC50
CCC1(c2ccccc2)C(=O)NC(=O)NC1=O	inactive	–
c1ccc2c(c1)cc1ccc3cccc4ccc2c1c34	inactive	–
CCC[CH2][Sn]([CH2]CCC)([CH2]CCC)[O][Sn]([CH2]CCC)([CH2]CCC)[CH2]CCC	–	34 nM (active)

assay: CCTE_Shafer_MEA_dev_interburst_interval_mean: CCTE's Neural Network Formation Assay for Mean Interburst Interval, Shafer Lab (AID 2284046);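 also: well-mean interburst interval of bursting electrodes as AUC over four recording days; curve fitted for decrease in interburst interval relative to DMSO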
Method in brief: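 Rat cortical neurons, 1.5 x 10^5 cells/well, 48-well MEA; compound from day 0 through DIV 12, media and treatment renewed DIV 5/9. Recordings DIV 5, 7, 9, 12; well-mean interburst interval → trapezoidal AUC, loss direction vs DMSO.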

SMILES	outcome	AC50
CCC1(c2ccccc2)C(=O)NC(=O)NC1=O	inactive	–
c1ccc2c(c1)cc1ccc3cccc4ccc2c1c34	inactive	–
CCC[CH2][Sn]([CH2]CCC)([CH2]CCC)[O][Sn]([CH2]CCC)([CH2]CCC)[CH2]CCC	–	76.2 nM (active)

assay: CCTE_Shafer_MEA_dev_inter_network_spike_interval_mean: CCTE's Neural Network Formation Assay for Mean Inter-network Spike Interval, Shafer Lab (AID 2284047);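 as to AC50: potency for a decrease in mean inter-network spike interval below DMSO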
Method in brief: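 Primary rat cortical neurons on PEI-coated 48-well MEAs (16 electrodes/well) were exposed from plating day 0 to DIV 12, with dosing renewed at DIV 5 and 9. Recordings at DIV 5, 7, 9, 12 were collapsed by trapezoidal AUC, loss-of-signal fit vs DMSO.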

SMILES	outcome	AC50
CCC1(c2ccccc2)C(=O)NC(=O)NC1=O	inactive	–
c1ccc2c(c1)cc1ccc3cccc4ccc2c1c34	inactive	–
CCC[CH2][Sn]([CH2]CCC)([CH2]CCC)[O][Sn]([CH2]CCC)([CH2]CCC)[CH2]CCC	–	31.5 nM (active)

assay: CCTE_Shafer_MEA_dev_network_spike_peak: CCTE's Neural Network Formation Assay for Mean Number of Electrodes in Network Spike, Shafer Lab (AID 2284049);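 as to AC50: fitted for loss of signal meaning fewer electrodes in network spikes than DMSO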
Method in brief: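 Rat cortical primary culture, 1.5 x 10^5 cells/well, 48-well MEA (16 electrodes/well). Dosing day 0 through DIV 12, full media/compound exchange DIV 5, 9. AxIS adaptive spike detection; AUC over days 5/7/9/12; loss-of-signal vs DMSO.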

SMILES	outcome	AC50
CCC1(c2ccccc2)C(=O)NC(=O)NC1=O	inactive	–
c1ccc2c(c1)cc1ccc3cccc4ccc2c1c34	inactive	–
CCC[CH2][Sn]([CH2]CCC)([CH2]CCC)[O][Sn]([CH2]CCC)([CH2]CCC)[CH2]CCC	–	45.7 nM (active)

assay: CCTE_Shafer_MEA_dev_spike_duration_mean: CCTE's Neural Network Formation Assay for Mean Spike Duration, Shafer Lab (AID 2284051);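 also: mean network spike duration pooled as area under curve over DIV 5 to 12 recordings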;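 as to AC50: potency for a decrease in mean network spike duration versus DMSO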
Method in brief: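 Rat cortical primary cultures, 48-well MEA (16 electrodes/well); compound from plating, renewed DIV 5, 9. Network spike duration (AxIS adaptive detector) recorded DIV 5/7/9/12, combined as trapezoidal AUC; loss direction vs DMSO.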

SMILES	outcome	AC50
CCC1(c2ccccc2)C(=O)NC(=O)NC1=O	inactive	–
c1ccc2c(c1)cc1ccc3cccc4ccc2c1c34	inactive	–
CCC[CH2][Sn]([CH2]CCC)([CH2]CCC)[O][Sn]([CH2]CCC)([CH2]CCC)[CH2]CCC	–	30.8 nM (active)

assay: CCTE_Shafer_MEA_dev_network_spike_duration_std: CCTE's Neural Network Formation Assay for Standard Deviation of Network Spike Duration, Shafer Lab (AID 2284052);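 also: hits are decreases in network spike duration SD versus DMSO vehicle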
Method in brief: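 Rat cortical cultures, 1.5 x 10^5 cells/well, exposed continuously from plating to DIV 12 with media/compound renewal at DIV 5, 9. Spontaneous activity recorded DIV 5/7/9/12, AxIS adaptive spike detector; AUC across days; negative direction vs DMSO.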

SMILES	outcome	AC50
CCC1(c2ccccc2)C(=O)NC(=O)NC1=O	inactive	–
c1ccc2c(c1)cc1ccc3cccc4ccc2c1c34	inactive	–
CCC[CH2][Sn]([CH2]CCC)([CH2]CCC)[O][Sn]([CH2]CCC)([CH2]CCC)[CH2]CCC	–	31.2 nM (active)

assay: CCTE_Shafer_MEA_dev_per_network_spike_spike_number_mean: CCTE's Neural Network Formation Assay for Mean Number of Spikes in a Network Spike, Shafer Lab (AID 2284053);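 as to AC50: fitted as decrease in spikes per network spike relative to DMSO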
Method in brief: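 Rat cortical primary cultures on 48-well MEA; compound from day 0, re-dosed with full media change DIV 5, 9. Recorded DIV 5, 7, 9, 12; spikes in 0.05 s window at network-spike peak ÷ total network spikes; AUC; loss vs DMSO.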

SMILES	outcome	AC50
CCC1(c2ccccc2)C(=O)NC(=O)NC1=O	inactive	–
c1ccc2c(c1)cc1ccc3cccc4ccc2c1c34	inactive	–
CCC[CH2][Sn]([CH2]CCC)([CH2]CCC)[O][Sn]([CH2]CCC)([CH2]CCC)[CH2]CCC	–	29 nM (active)

assay: CCTE_Shafer_MEA_dev_per_network_spike_spike_percent: CCTE's Neural Network Formation Assay for Percent of Spikes in a Network Spike, Shafer Lab (AID 2284054)
Method in brief: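 Metric: fraction of spikes falling in a 0.05 s window at network-spike peaks. Recordings were made on days 5, 7, 9 and 12 and collapsed by trapezoidal AUC. Cultures were rat cortical neurons on MEA plates, dosed continuously from plating, re-dosed at media changes.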

SMILES	outcome	AC50
CCC1(c2ccccc2)C(=O)NC(=O)NC1=O	inactive	–
c1ccc2c(c1)cc1ccc3cccc4ccc2c1c34	inactive	–
CCC[CH2][Sn]([CH2]CCC)([CH2]CCC)[O][Sn]([CH2]CCC)([CH2]CCC)[CH2]CCC	–	77 nM (active)

assay: CCTE_Shafer_MEA_dev_LDH: CCTE's Lactate Dehydrogenase Assay for Cytotoxicity in the Neural Network Formation Assay, Shafer Lab (AID 2284068; active = hit-call score of the fitted dose curve at least 0.9, where 1 is the maximum;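 also: exposure for twelve days from plating with re-dosing on DIV 5 and 9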)
Method in brief: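 Rat cortical primary neurons, MEA culture; dosing day 0–12, full medium plus compound exchange DIV 5, 9. Read-out: LDH enzyme activity, spectrophotometric. DMSO = negative control/baseline; signal loss → cytotoxicity.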

SMILES	outcome	AC50
CCC1(c2ccccc2)C(=O)NC(=O)NC1=O	inactive	–
c1ccc2c(c1)cc1ccc3cccc4ccc2c1c34	inactive	–
CCC[CH2][Sn]([CH2]CCC)([CH2]CCC)[O][Sn]([CH2]CCC)([CH2]CCC)[CH2]CCC	–	32.8 nM (active)

assay: CCTE_Shafer_MEA_dev_mutual_information_norm: CCTE's Neural Network Formation Assay for Mutual Information Normalization, Shafer Lab (AID 2284091);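 as to AC50: mutual information between electrodes summarised as area under curve across four recording days; potency is for a decrease in mutual information relative to DMSO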
Method in brief: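 Shared information across electrodes, tracked on days 5, 7, 9 and 12 of network development and collapsed as trapezoidal area under the curve. Rat cortical cultures were treated continuously from plating, with treatment renewed at feeds on DIV 5 and 9; DMSO baseline, negative-direction fit.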

SMILES	outcome	AC50
CCC1(c2ccccc2)C(=O)NC(=O)NC1=O	inactive	–
c1ccc2c(c1)cc1ccc3cccc4ccc2c1c34	inactive	–
CCC[CH2][Sn]([CH2]CCC)([CH2]CCC)[O][Sn]([CH2]CCC)([CH2]CCC)[CH2]CCC	–	34.5 nM (active)

assay: CCTE_Shafer_MEA_dev_correlation_coefficient_mean: CCTE's Neural Network Formation Assay for Mean Correlation Coefficient, Shafer Lab (AID 2284093);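 as to AC50: well mean pairwise spike train correlation integrated as AUC over recording days 5 to 12; potency fitted for loss of correlation relative to DMSO vehicle wells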
Method in brief: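 Rat cortical cultures, 1.5 x 10^5 cells/well, dosed from day 0 for 12 days. Spontaneous spikes recorded DIV 5/7/9/12; electrode-pair correlation coefficients averaged, AUC taken. Fit in loss direction vs DMSO.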

SMILES	outcome	AC50
CCC1(c2ccccc2)C(=O)NC(=O)NC1=O	inactive	–
c1ccc2c(c1)cc1ccc3cccc4ccc2c1c34	inactive	–
CCC[CH2][Sn]([CH2]CCC)([CH2]CCC)[O][Sn]([CH2]CCC)([CH2]CCC)[CH2]CCC	–	33.5 nM (active)
